Assay results from PubChem BioAssay.
Active and inactive are the calls of the source. Unless noted, no rule for the calls is given here.

How the values were obtained:
[1] = compound effects on lung adenocarcinoma cell viability – A549, calcein-AM fluorescence, 48 h, basal, profiling panel (AID 1162); details: higher = more signal; also: test concentration not given here
[2] = compound effects on differentiated 3T3-L1 adipocyte viability – cell-based, 3T3-L1 adipocytes, calcein-AM fluorescence, 48 h, basal, profiling panel (AID 1163); details: 3T3-L1 adipocytes viability, higher = more signal; also: test concentration not given here
[3] = compound effects on hepatocellular carcinoma cell viability – HepG2, calcein-AM fluorescence, 48 h, basal, profiling panel (AID 1164); details: higher = more signal; also: test concentration not given here
[4] = compound effects on multiple myeloma cell viability – MM1S, calcein-AM fluorescence, 48 h, basal, profiling panel (AID 1165); details: higher = more signal;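 also: viability of MM1S multiple myeloma cells under basal unstimulated conditions; test concentration not given here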
[5] = calcein-AM signal in unstimulated myeloma cells – cell-based, calcein-AM fluorescence, 48 h, PK04 Diversity Set, profiling panel (AID 1166); details: RPMI8226 myeloma viability, higher = more signal;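 also: cells grown under basal conditions without added stimulus; test concentration not given here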
[6] = JC-1 mitochondrial signal, unstimulated HepG2 cells – cell-based, JC-1 fluorescence, 24 h, 100 nL compound, profiling panel (AID 1167); details: HepG2 mitochondrial potential, higher = more signal; also: test concentration not given here
[7] = JC-1 mitochondrial signal, unstimulated adipocytes – cell-based, JC-1 fluorescence, 3T3-L1 adipocytes, 24 h, 100 nL compound, profiling panel (AID 1168); details: JC-1 mitochondrial fluorescence, higher = more signal, called active from +8 up or from −8 down; also: test concentration not given here
[8] = JC-1 mitochondrial signal, unstimulated myeloma cells – cell-based, JC-1 fluorescence, RPMI8226, 24 h, 100 nL compound, profiling panel (AID 1169); details: JC-1 mitochondrial potential fluorescence, higher = more signal; also: test concentration not given here
[9] = JC-1 mitochondrial signal, unstimulated MM1S myeloma – cell-based, JC-1 fluorescence, 24 h, 100 nL compound, profiling panel (AID 1170); details: MM1S mitochondrial potential, higher = more signal; also: test concentration not given here
[10] = resazurin metabolic signal in A549 cells – cell-based, resazurin fluorescence, 24 h, PK04 Diversity Set, profiling panel (AID 1171); details: A549 viability, higher = more signal, called active from +8 up or from −8 down; also: test concentration not given here
[11] = resazurin metabolic signal in HepG2 cells – cell-based, resazurin fluorescence, 24 h, PK04 Diversity Set, profiling panel (AID 1172); details: HepG2 viability, higher = more signal; also: test concentration not given here
[12] = budding yeast growth changes without added modifier – OD600, strain BY4716, 24 h, basal condition, primary screen (AID 1173); details: S. cerevisiae BY4716 growth, OD600, 24 h; higher = more signal, called active from +8 up or from −8 down
[13] = viability profiling in MM1S myeloma cells – cell-based, resazurin fluorescence, basal, 24 h, PK04 Diversity Set, profiling panel (AID 1174); details: higher = more signal, called active from +8 up or from −8 down; also: test concentration not given here
[14] = target: Dihydroorotate dehydrogenase (quinone), mitochondrial (Plasmodium falciparum (isolate 3D7)) (UniProt Q08210); experiment: inhibition of P. falciparum DHODH – biochemical, C-terminal His tag, absorbance 600 nm, primary screen (AID 1175); details: PfDHODH enzyme, DCIP absorbance 600 nm; higher = more signal, called active from +8 up or from −8 down;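 also: recombinant parasite enzyme with a five histidine tag at its C terminus; test concentration not given here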
Sequence of Dihydroorotate dehydrogenase (quinone), mitochondrial (Plasmodium falciparum (isolate 3D7)) (Q08210 whole entry, looked up): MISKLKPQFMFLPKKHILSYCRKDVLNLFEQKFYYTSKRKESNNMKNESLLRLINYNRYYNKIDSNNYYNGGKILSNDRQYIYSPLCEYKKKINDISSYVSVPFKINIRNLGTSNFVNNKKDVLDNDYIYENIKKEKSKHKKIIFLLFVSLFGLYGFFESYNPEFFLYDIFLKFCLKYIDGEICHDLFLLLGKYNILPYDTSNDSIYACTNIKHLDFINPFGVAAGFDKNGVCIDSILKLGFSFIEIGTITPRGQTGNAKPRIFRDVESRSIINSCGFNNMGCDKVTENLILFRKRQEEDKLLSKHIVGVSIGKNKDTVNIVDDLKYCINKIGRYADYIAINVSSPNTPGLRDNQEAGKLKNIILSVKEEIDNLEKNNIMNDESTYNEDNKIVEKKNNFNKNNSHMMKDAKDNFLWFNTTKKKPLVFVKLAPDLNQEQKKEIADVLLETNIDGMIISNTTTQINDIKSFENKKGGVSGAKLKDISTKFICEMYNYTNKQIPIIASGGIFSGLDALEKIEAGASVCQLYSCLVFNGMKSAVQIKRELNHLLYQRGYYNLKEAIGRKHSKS

[15] = inhibition of PAO1 biofilm formation – strain PAO1, LB-PBS medium, absorbance 600 nm, primary screen (AID 1176); also: test concentration not given here; details: P. aeruginosa PAO1 growth/biofilm, A600, 12 h; higher = more signal
[16] = growth modulation of vineyard yeast isolate – strain RM11-1a, OD600, basal, 24 h, primary screen (AID 1177);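 also: cultures grown under basal conditions with no added stressor; test concentration not given here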; details: S. cerevisiae RM11-1a growth, OD600, 24 h; higher = more signal, called active from +8 up or from −8 down
[17] = growth of efflux-deficient E. coli DRC39 – strain DRC39, OD650, 24 h, E. coli filamentation inducers, primary screen (AID 1178);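 also: growth measured as culture turbidity by optical density at 650 nm; test concentration not given here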; details: E. coli DRC39 acrAB, higher = more signal, called active from +8 up or from −8 down
[18] = growth of efflux-deficient E. coli DRC39 – strain DRC39, OD650, 48 h, E. coli filamentation inducers, primary screen (AID 1179);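 also: screen aims at cell division blockers that make cells filament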; details: E. coli DRC39 delta-acrAB growth, higher = more signal, called active from +8 up or from −8 down
[19] = viability profiling in RPMI8226 myeloma cells – cell-based, resazurin fluorescence, basal, 24 h, PK04 Diversity Set, profiling panel (AID 1180); details: higher = more signal;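 also: RPMI8826 multiple myeloma cell line at 5000 cells per well; test concentration not given here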
[20] = target: E3 ubiquitin-protein ligase XIAP (Homo sapiens) (UniProt P98170); experiment: small molecules binding XIAP protein – biophysical, small-molecule microarray, fluorescence 635 nm, primary screen (AID 1181); details: higher = more signal;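 also: score merges 667 nm emission and signal to noise over triplicate slides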
Sequence of E3 ubiquitin-protein ligase XIAP (Homo sapiens) (P98170 whole entry, looked up): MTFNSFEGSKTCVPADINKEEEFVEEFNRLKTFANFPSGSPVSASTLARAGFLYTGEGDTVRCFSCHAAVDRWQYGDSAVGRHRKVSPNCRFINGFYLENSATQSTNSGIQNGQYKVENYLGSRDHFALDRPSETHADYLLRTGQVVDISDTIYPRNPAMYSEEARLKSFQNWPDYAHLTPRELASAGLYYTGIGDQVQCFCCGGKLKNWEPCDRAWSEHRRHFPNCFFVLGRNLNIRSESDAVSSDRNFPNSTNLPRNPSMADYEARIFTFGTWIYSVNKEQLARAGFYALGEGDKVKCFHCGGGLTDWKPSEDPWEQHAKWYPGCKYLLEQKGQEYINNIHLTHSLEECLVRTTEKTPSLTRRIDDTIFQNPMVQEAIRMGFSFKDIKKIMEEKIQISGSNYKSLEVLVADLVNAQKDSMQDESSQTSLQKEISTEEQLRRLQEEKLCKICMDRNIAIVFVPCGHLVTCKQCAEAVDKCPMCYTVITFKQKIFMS

Compound	z-score [1]	z-score [2]	z-score [3]	z-score [4]	z-score [5]	z-score [6]	z-score [7]	z-score [8]	z-score [9]	z-score [10]	z-score [11]	z-score [12]	z-score [13]	composite z-score [14]	z-score [15]	z-score [16]	z-score [17]	z-score [18]	z-score [19]	composite z-score [20]
COC(=O)C[C@H]1O[C@]2(C(=O)N(Cc3ccccc3)c3ccc(NC(C)=O)cc32)[C@@H](C)[C@@H]1[Si](C)(C)c1ccc(OC)cc1	-0.472	1.73	0.425	0.0926	-2.57	0.0504	1.73 (inactive)	-0.0063	0.402	-1.62 (inactive)	-1.11	0.457 (inactive)	-1.33 (inactive)	1.45 (inactive)	-0.602 (inactive)	0.952 (inactive)	-0.871 (inactive)	-0.69 (inactive)	-0.681	-0.227
COc1ccc(C(O)C2C=CC3C(=O)NC(=O)C3N2Nc2ccccn2)cc1OCc1ccccc1 (stereo not given)	-1.11	0.119	0.222	-0.042	-1.22	-1	-0.479 (inactive)	-0.879	0.607	-0.404 (inactive)	-0.8	0.481 (inactive)	-0.581 (inactive)	1.58 (inactive)	1.48 (inactive)	0.18 (inactive)	-0.855 (inactive)	0.145 (inactive)	-1.87	0.578
C=CCNC(=O)[C@@H]1[C@H]2C(=O)O[C@H](c3ccccc3)[C@H](c3ccccc3)N2[C@H](c2ccc(OCCO)cc2)[C@@]12C(=O)Nc1ccccc12	1.66	1.59	0.521	0.491	0.0581	-0.912	1.01 (inactive)	-0.725	0.224	-0.0995 (inactive)	0.61	-1.67 (inactive)	-0.0761 (inactive)	-2.04 (inactive)	3.15 (inactive)	-0.412 (inactive)	1.34 (inactive)	0.548 (inactive)	-0.0855	0.0192
CCOC(=O)C[C@H]1[C@H](OC(=O)c2ccc(-c3ccccc3)cc2)[C@@H](NC(=O)c2ccc3ccccc3c2)c2cc(OCCCO)ccc2N1C(=O)Cc1ccc(OC)cc1	0.0289	0.965	0.0837	-0.379	0.0182	2.96	-0.000915 (inactive)	0.462	0.189	0.24 (inactive)	0.339	-0.461 (inactive)	0.158 (inactive)	-0.173 (inactive)	-0.501 (inactive)	-0.169 (inactive)	0.281 (inactive)	0.454 (inactive)	0.507	0.144
O=C1C2C=CC(C(O)c3cccs3)N(Nc3ccccc3F)C2C(=O)N1c1ccccc1 (stereo not given)	-0.543	0.289	-0.901	0.46	0.167	-0.686	0.321 (inactive)	0.635	-0.947	0.433 (inactive)	1.21	-1.3 (inactive)	0.982 (inactive)	0.609 (inactive)	0.574 (inactive)	-0.24 (inactive)	-0.0052 (inactive)	1.05 (inactive)	0.562	0.33
COC(=O)[C@@]1(Cc2ccccc2)N=C(c2ccc(OCCCO)cc2)O[C@H]1c1ccccc1N=[N+]=[N-]	0.119	0.113	-2.06	-3.35	-4.04	1.12	-0.528 (inactive)	-1.11	-0.896	-1.83 (inactive)	-0.914	0.0975 (inactive)	-2.58 (inactive)	0.0308 (inactive)	1.49 (inactive)	1.57 (inactive)	0.368 (inactive)	0.752 (inactive)	-2.93	0.723
O=C1O[C@H](c2ccccc2)[C@H](c2ccccc2)N2[C@H]1[C@@H](C(=O)NC[C@H](O)c1ccccc1)[C@]1(C(=O)Nc3ccc(C#CCCO)cc31)[C@H]2c1ccc(O)cc1	0.102	1.09	-0.975	0.245	-0.155	-0.72	0.0782 (inactive)	0.626	0.000313	0.024 (inactive)	-0.0297	0.047 (inactive)	-0.0226 (inactive)	-1.4 (inactive)	0.432 (inactive)	0.117 (inactive)	-0.568 (inactive)	-0.982 (inactive)	-0.186	0.133
C=CC[C@@]1(C(=O)NCC(O)CO)N=C(c2ccc(OCCCO)cc2)O[C@@H]1c1ccccc1N=[N+]=[N-] (stereo not given in full)	-0.112	1.37	-0.805	-0.494	-1.14	0.582	-0.343 (inactive)	-0.164	-1.17	0.695 (inactive)	0.896	-0.965 (inactive)	-0.12 (inactive)	-0.269 (inactive)	-0.0709 (inactive)	0.0157 (inactive)	1.69 (inactive)	1.29 (inactive)	-0.274	0.0049
CC(C)OC(=O)CC(=O)CC(O)c1ccc(C#N)cc1 (stereo not given)	0.633	0.612	1.01	0.526	-0.116	0.615	0.497 (inactive)	-0.0971	-1.44	0.617 (inactive)	0.602	-0.0106 (inactive)	0.8 (inactive)	-1.12 (inactive)	-0.088 (inactive)	-0.608 (inactive)	-0.0611 (inactive)	1.44 (inactive)	1.43	-0.194
COC(=O)[C@@]1(Cc2ccccc2)[C@H]2c3cc(C(=O)N(C)C)n(Cc4c(-c5ccccc5)noc4C)c3C[C@H]2CN1C(=O)c1ccccc1	-0.914	-1	-1.41	-1.05	-1.09	2.14	-1.05 (inactive)	0.168	-0.822	-0.702 (inactive)	-1.19	1.56 (inactive)	-2.41 (inactive)	-0.403 (inactive)	1.98 (inactive)	0.337 (inactive)	-0.539 (inactive)	-0.971 (inactive)	-2.93	0.424
O=C1O[C@H](c2ccccc2)[C@H](c2ccccc2)N2[C@H]1[C@@H](C(=O)O)[C@]1(C(=O)Nc3ccc(C#CC4(O)CCCCCC4)cc31)[C@H]2c1ccc(OCCO)cc1	0.82	0.287	0.293	-1.99	-0.216	-1.82	-1.07 (inactive)	-0.559	-0.683	-0.0693 (inactive)	0.246	-0.495 (inactive)	-0.249 (inactive)	-4.61 (inactive)	1.07 (inactive)	2.12 (inactive)	-0.184 (inactive)	-0.151 (inactive)	-0.317	-0.0181
Cc1ccc(S[C@]2(C(=O)NC3CC3)CC(=O)N(C3CCCCC3)[C@@H]2c2ccc(CO)cc2I)cc1	1.07	-0.07	1.12	-2.5	-1.7	1.62	0.124 (inactive)	-0.558	-1.2	-0.0731 (inactive)	0.57	-0.134 (inactive)	-0.232 (inactive)	1.44 (inactive)	0.475 (inactive)	0.537 (inactive)	0.738 (inactive)	0.377 (inactive)	-1.54	-0.13
NCCCCCNC(=O)[C@H]1C[C@H]2C(=O)NCC(=O)N2[C@H]1c1cccc(OCCO)c1	1.5	0.118	0.79	0.892	0.857	0.538	1.18 (inactive)	-0.164	-0.158	0.547 (inactive)	0.871	-0.0725 (inactive)	0.998 (inactive)	-0.355 (inactive)	-0.242 (inactive)	0.0993 (inactive)	1.07 (inactive)	1.23 (inactive)	0.616	-0.119
C=CC[C@@]1(C(=O)N2CCOCC2)N=C(c2ccc(OCCCO)cc2)O[C@@H]1c1ccccc1N=[N+]=[N-]	-0.168	1.02	0.249	-0.791	-1.96	1.38	1.57 (inactive)	-0.97	-1.71	-0.915 (inactive)	-0.268	-1.24 (inactive)	-1.64 (inactive)	0.443 (inactive)	-0.236 (inactive)	0.367 (inactive)	0.992 (inactive)	0.123 (inactive)	-1.33	0.117
COc1cccc(C(=O)O[C@H]2CC[C@]3(C)C4=C(CCC3C2(C)C)[C@]2(C)CC[C@H]([C@H](C)CCCC(C)C)[C@@]2(C)CC4)c1 (stereo not given in full)	0.583	0.146	0.689	-0.56	0.241	1.28	0.387 (inactive)	-0.0502	-1.49	0.479 (inactive)	0.514	-0.488 (inactive)	0.697 (inactive)	-2.17 (inactive)	0.671 (inactive)	-1.62 (inactive)	0.621 (inactive)	1.18 (inactive)	0.815	0.132
COc1ccc([Si](C)(C)[C@H]2[C@H](CCn3cc([C@H](O)c4ccccc4)nn3)O[C@@]3(C(=O)N(Cc4cccc(N5CCC5=O)c4)c4ccccc43)[C@@H]2C)cc1	0.692	1.3	1.57	0.739	-1.32	0.906	-0.336 (inactive)	-1.15	-0.948	-0.323 (inactive)	0.429	-1.53 (inactive)	-0.85 (inactive)	-1.21 (inactive)	1.59 (inactive)	-0.101 (inactive)	0.898 (inactive)	1.02 (inactive)	0.388	0.166
C=C(COC)C(=O)CC[C@@H](OC(=O)c1cccnc1)c1ccc(CO)o1	0.408	-0.615	0.0726	-0.193	-0.205	-0.178	-0.294 (inactive)	0.0598	0.627	0.709 (inactive)	0.114	-0.0873 (inactive)	0.78 (inactive)	-0.604 (inactive)	0.649 (inactive)	-0.318 (inactive)	0.831 (inactive)	0.555 (inactive)	0.807	-0.0802
N[C@@H](Cc1ccccc1)Cn1cc(-c2ccccc2)nn1	-0.192	-0.711	-0.0622	-1.57	-0.0672	1.18	0.399 (inactive)	-0.515	0.137	0.837 (inactive)	-0.473	-2.26 (inactive)	-0.29 (inactive)	1.11 (inactive)	0.444 (inactive)	-0.519 (inactive)	0.405 (inactive)	-0.679 (inactive)	-0.587	-0.377
